From PubChem BioAssay (Tox21) come the findings set out here.

Molecules are shown by their SMILES. Values without a mark were called inactive. Records with an inconclusive call do not appear. Active and inactive are the calls of the source. Unless noted, the call rests on the fitted dose curve.

Test [1] in a line: qHTS assay to identify small molecule agonists of the sonic hedgehog signaling (Shh) pathway (AID 1259368).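 Further: NIH/3T3-derived 3T3Gli1-Luc cells carrying a stable Gli1-driven firefly luciferase reporter; series mostly up to about 92 µM; nearly all actives have a fitted effect of over 15% in size.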 A digest of the protocol:
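Cells of a mouse NIH/3T3 clone stably expressing luciferase under the Gli1 transcriptional response element are exposed to test chemicals for 24 hr at 37 C. Pathway activation is detected as a rise in luminescence.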

A short description of test [2]: qHTS assay to identify small molecule antagonists of the sonic hedgehog signaling (Shh) pathway (AID 1259369). Further: nearly all actives have a fitted effect of over 45% in size. The gist of the method:
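Cells are plated and held 4hr at 37 C, compounds (DMSO) are pinned in, conditioned medium is added to stimulate the pathway, and after 24hr luciferase reagent is added for 30min before luminescence is read.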
(qHTS replaces the single test concentration by a dilution series.)

Test [3] can be described thus: qHTS assay to identify small molecule agonists of the androgen receptor (AR) signaling pathway in the presence of an antagonist - cell viability counter screen (AID 1259379; active means well fitted curve in the direction sought with a large enough effect in the repeat runs; an effect the other way counts as inactive or inconclusive;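 further: MDA-kb2 human breast cancer cells carrying an MMTV luciferase reporter; series mostly up to about 92 µM; nearly all actives have a fitted effect of over 25% in size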). The gist of the method: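 Cytotoxicity is assessed by CellTiter-Fluor in MDA-kb2 cells carrying an MMTV-driven luciferase reporter. Cells receive 3.0uM nilutamide plus compounds at 15 concentrations and incubate 16 hr at 37C without CO2 before fluorescence reading.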

Test [4] is described as follows: qHTS assay to identify small molecule antagonists of the estrogen receptor beta (ER-beta) signaling pathway - cell viability counter screen (AID 1259382; active means well fitted curve in the direction sought with a large enough effect in the repeat runs; an effect the other way counts as inactive or inconclusive;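 further: HEK293T cells carrying ER-beta-UAS-bla reporter stimulated with estradiol; series mostly up to about 92 µM; nearly all actives have a fitted effect of over 55% in size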). A digest of the protocol: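 Cytotoxicity counter screen multiplexed with the beta-lactamase antagonist assay: GripTite HEK293T ER-beta-bla cells were treated 16 hr with test chemicals in the presence of 1nM 17-beta-estradiol, and viability was measured by CellTiter-Glo.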

Test [5] in a line: qHTS assay to identify small molecule agonists or antagonists of the thyroid stimulating hormone receptor (TSHR) signaling pathway - wild type cell line counter screen (AID 1259384). The gist of the method:
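Wild-type HEK293 cells were plated 18 h at 37 C/5% CO2, pin-dosed with compound plus Ro20-1724 medium, held 30 min at room temperature, then given cAMP-d2 and anti-cAMP-cryptate; fluorescence was read after 1 h. Fifteen concentrations, triplicate.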

The target in test [6] is Thyrotropin receptor (Homo sapiens) (UniProt P16473). In words: qHTS assay to identify small molecule antagonists of the thyroid stimulating hormone receptor (TSHR) signaling pathway (AID 1259385). Further: nearly all actives have a fitted effect of over 20% in size. The gist of the method:
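TSHR-HEK293 cells were plated and held 18 h at 37C/5% CO2, then given compound plus Ro20-1724 and stimulated with TSH at 1.5 ng/mL final. After 30 min at room temperature, cAMP was detected with cAMP-d2/anti-cAMP-cryptate (1 h) by fluorescence.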

The nature of test [7]: qHTS assay to identify small molecule agonists of the estrogen receptor alpha (ER-alpha) signaling pathway in the presence of an antagonist - cell viability counter screen (AID 1259386; active means well fitted curve in the direction sought with a large enough effect in the repeat runs; an effect the other way counts as inactive or inconclusive;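 further: series mostly up to about 92 µM; cells exposed to compounds for 22 h at 37 °C before the viability read; nearly all actives have a fitted effect of over 30% in size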). A digest of the protocol: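 Cytotoxicity was measured in parallel with the ERE-luciferase agonist screen, in the same wells. The cells were VM7Luc4E2, which endogenously express ER-alpha, and treatment was with compounds plus 10.0nM ICI-182,780 for 22hr.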

The target of test [8] is Progesterone receptor (Homo sapiens) (UniProt P06401). In words: qHTS assay to identify small molecule agonists of the progesterone receptor (PR) signaling pathway (AID 1346784). Further: nearly all actives have a fitted effect of over 30% in size. Further: potency means the concentration at half of the fitted maximal effect. A digest of the protocol: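 The screen uses PR-UAS-bla HEK 293T cells in charcoal-stripped serum (2%). Compounds are applied for 16 hr at 37C after a 6 hr pre-incubation, and reporter activity is detected with a FRET beta-lactamase substrate after 2 hr at room temperature.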
Progesterone receptor (Homo sapiens), sequence (P06401 whole entry, looked up): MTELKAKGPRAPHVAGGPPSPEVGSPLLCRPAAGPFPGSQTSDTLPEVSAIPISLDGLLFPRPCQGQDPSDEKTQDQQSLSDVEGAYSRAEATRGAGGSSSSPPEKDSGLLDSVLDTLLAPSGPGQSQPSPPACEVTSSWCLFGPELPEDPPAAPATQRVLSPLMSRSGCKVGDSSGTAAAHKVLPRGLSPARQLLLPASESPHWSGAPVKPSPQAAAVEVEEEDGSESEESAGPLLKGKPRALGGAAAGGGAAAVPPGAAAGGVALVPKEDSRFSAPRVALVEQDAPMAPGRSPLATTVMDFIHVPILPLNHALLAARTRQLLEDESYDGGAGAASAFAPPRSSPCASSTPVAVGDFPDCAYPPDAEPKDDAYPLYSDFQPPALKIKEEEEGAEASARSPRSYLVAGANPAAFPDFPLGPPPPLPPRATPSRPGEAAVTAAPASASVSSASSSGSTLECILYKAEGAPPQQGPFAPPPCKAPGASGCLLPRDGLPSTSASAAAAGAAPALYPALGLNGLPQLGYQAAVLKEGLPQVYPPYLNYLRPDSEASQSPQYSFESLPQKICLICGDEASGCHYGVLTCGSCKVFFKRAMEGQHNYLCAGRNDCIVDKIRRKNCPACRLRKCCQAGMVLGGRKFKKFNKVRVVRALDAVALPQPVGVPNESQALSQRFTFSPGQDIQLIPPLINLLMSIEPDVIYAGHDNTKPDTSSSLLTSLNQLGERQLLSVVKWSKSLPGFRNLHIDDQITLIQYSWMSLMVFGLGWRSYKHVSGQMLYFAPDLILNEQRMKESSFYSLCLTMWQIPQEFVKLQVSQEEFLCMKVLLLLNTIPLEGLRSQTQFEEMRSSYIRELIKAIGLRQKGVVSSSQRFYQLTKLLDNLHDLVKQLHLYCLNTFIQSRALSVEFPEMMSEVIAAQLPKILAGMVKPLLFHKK

The target is the same in test [9]. In words: qHTS assay to identify small molecule antagonists of the progesterone receptor (PR) signaling pathway (AID 1346795; active means well fitted inhibition curve with a large enough effect in the signal ratio in the repeat runs, not every such curve was filed as active; the % refers to the signal ratio). The gist of the method: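 After 6 hr plating at 37C in 2% stripped-serum medium, PR-UAS-bla HEK293T cells got compounds, then 1 nM R5020. Sixteen hours later, LiveBLAzer substrate was applied for 2 hr at room temperature and fluorescence was recorded.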

The nature of test [10]: qHTS assay to identify small molecule agonists of the progesterone receptor (PR) signaling pathway - cell viability counter screen (AID 1346799). Further: nearly all actives have a fitted effect of over 45% in size. The gist of the method: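 Viability was scored by ATP luminescence (CellTiter-Glo, 30 min, room temperature) in the same wells used for the reporter readout, after 16 hr compound exposure of PR-UAS-bla HEK293T cells.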
A short description of test [11]: qHTS assay to identify small molecule antagonists of the TGF-beta/Smad signaling pathway - cell viability counter screen (AID 1346824; active means well fitted curve in the direction sought with a large enough effect in the repeat runs; an effect the other way counts as inactive or inconclusive; further: nearly all actives have a fitted effect of over 50% in size). A digest of the protocol:
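SBE-bla HEK 293T cells were plated overnight at 37 C, then given compounds in DMSO plus TGF-beta1 (added as 0.25 ng/mL solution) for 5 hr. After the bla read, CellTiter-Glo was added to the same wells and luminescence read after 30 min at room temperature.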

Test [12] in a line: qHTS assay to identify small molecule agonists of the TGF-beta/Smad signaling pathway - cell viability counter screen (AID 1346829; active means well fitted curve in the direction sought with a large enough effect in the repeat runs; an effect the other way counts as inactive or inconclusive; further: top concentration of the series differs between compounds; nearly all actives have a fitted effect of over 45% in size). The gist of the method: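 In parallel with the Smad reporter read, viability of HEK 293T cells stably carrying SBE-bla is quantified by ATP luminescence following 5 hr compound treatment.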
A short description of test [13]: qHTS assay to identify small molecule agonists of the TGF-beta/Smad signaling pathway (AID 1346859; active means well fitted activation curve with a large enough effect in the signal ratio in the repeat runs, not every such curve was filed as active; the % refers to the signal ratio; further: series mostly up to about 77 µM). The gist of the method:
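Dual-wavelength fluorescence (460/530 nm emission) quantified beta-lactamase expression under the Smad binding element in HEK 293T cells following 5 hr compound treatment at 37 C.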

In test [14] the target is Thyrotropin-releasing hormone receptor (Homo sapiens) (UniProt P34981). Put plainly: qHTS assay to identify small molecule antagonists of the thyrotropin-releasing hormone receptor (TRHR) signaling pathway (AID 1346877; active means well fitted inhibition curve with a large enough effect in the repeat runs, not every such curve was filed as active; further: series mostly up to about 51 µM). A digest of the protocol: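 Antagonism is measured as suppression of the calcium response to 1 nM TRH in TRHR-HEK293 cells that have been dye-loaded for 2 h at 37 °C after overnight plating. Each compound is tested at 15 concentrations in triplicate.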
Thyrotropin-releasing hormone receptor (Homo sapiens), sequence (P34981 whole entry, looked up): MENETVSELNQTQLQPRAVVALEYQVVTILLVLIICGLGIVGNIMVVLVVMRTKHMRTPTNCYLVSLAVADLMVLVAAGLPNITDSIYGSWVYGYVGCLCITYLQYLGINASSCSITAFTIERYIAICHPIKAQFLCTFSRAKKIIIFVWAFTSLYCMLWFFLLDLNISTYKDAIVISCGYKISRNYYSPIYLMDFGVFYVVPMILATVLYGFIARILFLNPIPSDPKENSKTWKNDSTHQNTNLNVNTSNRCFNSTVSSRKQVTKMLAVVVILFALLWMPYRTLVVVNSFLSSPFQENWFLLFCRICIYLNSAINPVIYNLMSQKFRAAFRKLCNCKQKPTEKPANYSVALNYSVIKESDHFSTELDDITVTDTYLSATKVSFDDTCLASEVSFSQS

Test [15] can be described thus: qHTS assay to identify small molecule agonists of the estrogen receptor beta (ER-beta) signaling pathway - cell viability counter screen (AID 1259380; active means well fitted curve in the direction sought with a large enough effect in the repeat runs; an effect the other way counts as inactive or inconclusive; further: nearly all actives have a fitted effect of over 30% in size). A digest of the protocol: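 Cytotoxicity is measured in parallel with the reporter screen: after 16 hr compound exposure at 37C and a 2 hr LiveBLAzer step, CellTiter-Glo is added to the same ER-beta-UAS-bla HEK293T wells and luminescence read after 30 min.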

Test [16] addresses Estrogen receptor (Homo sapiens) (UniProt P03372). In words: qHTS assay to identify small molecule agonists of the estrogen receptor alpha (ER-alpha) signaling pathway in the presence of an antagonist (AID 1259383). Further: top concentration of the series differs between compounds; nearly all actives have a fitted effect of over 15% in size. The gist of the method: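 Agonist-mode confirmation in the presence of the ER antagonist ICI-182,780 at 10.0nM final. Breast-derived VM7Luc4E2 reporter cells were exposed to compounds for 22hr, and ERE-driven luciferase was quantified by luminescence.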

Test [17] is described as follows: qHTS assay to identify small molecule antagonists of the progesterone receptor (PR) signaling pathway - cell viability counter screen (AID 1346798; active means well fitted curve in the direction sought with a large enough effect in the repeat runs; an effect the other way counts as inactive or inconclusive; further: series mostly up to about 92 µM; nearly all actives have a fitted effect of over 50% in size). The gist of the method: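 Viability was determined by ATP-based luminescence (CellTiter-Glo) in PR-UAS-bla HEK293T cells cultured in 2% charcoal-stripped serum and incubated 16 hr with compounds under R5020 stimulation.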

Estrogen receptor (Homo sapiens), sequence (P03372 whole entry, looked up): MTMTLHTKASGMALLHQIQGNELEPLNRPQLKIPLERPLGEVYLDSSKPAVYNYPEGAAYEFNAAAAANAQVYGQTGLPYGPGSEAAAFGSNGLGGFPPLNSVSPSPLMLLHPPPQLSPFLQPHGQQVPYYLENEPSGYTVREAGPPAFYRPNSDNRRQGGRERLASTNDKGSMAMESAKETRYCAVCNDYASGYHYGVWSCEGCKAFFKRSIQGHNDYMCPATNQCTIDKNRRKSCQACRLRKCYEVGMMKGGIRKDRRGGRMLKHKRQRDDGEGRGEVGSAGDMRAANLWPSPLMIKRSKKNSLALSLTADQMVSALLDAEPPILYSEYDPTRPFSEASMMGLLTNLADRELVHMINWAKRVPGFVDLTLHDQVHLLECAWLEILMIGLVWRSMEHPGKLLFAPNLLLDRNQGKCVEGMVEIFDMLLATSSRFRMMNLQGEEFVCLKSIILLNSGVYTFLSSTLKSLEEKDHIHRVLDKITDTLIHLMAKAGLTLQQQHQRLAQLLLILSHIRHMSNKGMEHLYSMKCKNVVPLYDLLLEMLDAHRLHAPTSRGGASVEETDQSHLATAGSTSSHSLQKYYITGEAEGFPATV
Thyrotropin receptor (Homo sapiens), sequence (P16473 whole entry, looked up): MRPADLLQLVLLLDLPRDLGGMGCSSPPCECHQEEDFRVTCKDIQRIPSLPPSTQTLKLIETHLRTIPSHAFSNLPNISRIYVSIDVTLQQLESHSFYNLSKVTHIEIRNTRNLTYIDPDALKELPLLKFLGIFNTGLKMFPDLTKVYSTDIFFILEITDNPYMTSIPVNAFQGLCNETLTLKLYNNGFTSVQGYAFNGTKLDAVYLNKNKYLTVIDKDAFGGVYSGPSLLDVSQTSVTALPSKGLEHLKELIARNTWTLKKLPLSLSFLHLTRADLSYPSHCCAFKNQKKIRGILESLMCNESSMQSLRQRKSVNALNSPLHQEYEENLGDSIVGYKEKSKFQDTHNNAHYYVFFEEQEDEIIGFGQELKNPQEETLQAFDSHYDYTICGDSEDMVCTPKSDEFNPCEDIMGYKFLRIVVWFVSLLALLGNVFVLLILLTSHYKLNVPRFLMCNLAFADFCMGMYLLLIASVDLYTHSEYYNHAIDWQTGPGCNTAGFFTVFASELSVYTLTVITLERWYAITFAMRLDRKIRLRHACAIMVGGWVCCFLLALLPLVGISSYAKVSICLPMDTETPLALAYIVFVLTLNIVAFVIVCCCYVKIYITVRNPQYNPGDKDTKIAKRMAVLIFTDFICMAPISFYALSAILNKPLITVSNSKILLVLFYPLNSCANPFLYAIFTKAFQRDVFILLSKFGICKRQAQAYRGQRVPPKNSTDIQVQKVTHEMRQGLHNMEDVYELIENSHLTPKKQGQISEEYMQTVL

Regarding `C=CC(=O)N1CCOCC1`, the Potency entry in test [1], in test [2], in test [3], in [4], in [6] and in [8] was “inactive” throughout. Also, the Potency result in test [9] and in test [10] was “inactive” throughout. Also, the result in test [5], in test [7], in test [11], in test [12], in test [13] and in [14] was inactive.
Turning to `CC(C)N1C(=O)c2ccccc2C1=O`, the Potency entry in test [1], in [2], in [3], in test [15], in test [4] and in test [16] was “inactive” throughout. Moreover, the Potency result in [6], in test [9], in test [17] and in test [10] was “inactive” each time. Also, the call in test [5], in test [11], in test [12] and in test [13] was inactive.
As to `CCCCCCCCCCCl`, the Potency entry in test [1], in test [2], in test [3], in test [4], in test [16] and in [8] was “inactive” throughout. Moreover, the Potency result in test [9] and in [10] was “inactive” in each case. For the same compound, the outcome in test [7], in [12], in test [13] and in [14] was inactive.
Regarding `C#CC(O)CCCCC` (configuration not stated), the Potency result in test [1], in test [2], in test [3], in [15], in test [4] and in [6] was “inactive” each time. Moreover, the Potency entry in test [9] and in test [10] was “inactive” in each case. The compound was called inactive in [5], in test [7] and in test [13]. The Potency in test [8] is 27.5 µM (active).
`c1ccc2cnncc2c1`: the Potency result in [1], in test [2], in test [3], in test [16], in [6] and in test [8] was “inactive” throughout. Besides, the Potency entry in test [9], in [17] and in [10] was “inactive” each time. Also, the result in [5], in test [7], in test [11], in test [12], in test [13] and in [14] was inactive.
As to `COc1cc(O)cc(O)c1`, the Potency entry in [1], in test [2], in [3], in test [16], in test [6] and in test [8] was “inactive” throughout. Moreover, the Potency entry in test [9], in test [17] and in test [10] was “inactive” throughout. The compound was classed as inactive in [5], in test [11], in test [12], in test [13] and in test [14].
On to `NCCN1CCNC1=O`, for which the Potency entry in [1], in test [2], in test [3], in test [15], in [16] and in [6] was “inactive” throughout. Also, the Potency result in test [8], in [9], in test [17] and in [10] was “inactive” throughout. Also, the result in test [5], in test [12] and in test [13] was inactive.
As for `Nc1ccc2cc(S(=O)(=O)O)ccc2c1`, the Potency entry in test [1], in test [2], in test [3], in test [15], in test [4] and in test [16] was “inactive” in each case. Further, the Potency result in [8], in test [9], in test [17] and in test [10] was “inactive” throughout. Besides, the compound was called inactive in test [5], in test [7], in [11], in test [13] and in test [14].
Turning to `CC(C)=CC(=O)O`, the Potency entry in test [1], in [2], in [3], in test [15], in test [4] and in test [16] was “inactive” in each case. Moreover, the Potency entry in test [6], in test [9], in test [17] and in [10] was “inactive” each time. For the same compound, the compound was called inactive in [5], in [7], in test [13] and in test [14].
For `CCCCCCCCCCC1CO1` (configuration not stated), the Potency entry in [1], in [2], in test [3], in test [4], in test [6] and in test [8] was “inactive” throughout. Also, the Potency result in test [9], in test [17] and in test [10] was “inactive” each time. The result in [5], in [7], in test [11], in test [13] and in test [14] was inactive.
